Values joined by “and” are separate entries in the source; they are usually repeats but may differ in a detail not shown here. Identical values can stand only once. Out of some 5,500 compounds screened, about 2,000 (36%) were called active. Roughly 18% stayed inconclusive and do not appear here. Rule as the data show it: active = normalized growth mostly below about 0.91 (no sharp cut-off); inconclusive = no clear call, values can overlap the other calls; inactive = mostly above about 0.92. The list shows a part of the results.
Test: chemical genetic growth profiling, strain panel (AID 1159580);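 also: tested at 20 µM; growth read once vehicle control cultures reached saturation at 30 °C; 1 = growth at the plate median or of vehicle wells; lower values mean less growth of the strain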
Conditions: S. cerevisiae deletion strains, growth OD

Measured: normalized growth

O=c1[nH]oc2c1CCNC2
inactive: locus YAL013W, strain DEP1, stronger effect = lower value 1 and 1.01 | locus YAL021C, strain ccr4, stronger effect = lower value 1.01 | locus YAL026C, strain drs2, stronger effect = lower value 1.01 | locus YAL030W, strain snc1, stronger effect = lower value 0.998 | locus YAL040C, strain CLN3, stronger effect = lower value 0.99 | locus YBL061C, strain skt5, stronger effect = lower value 1 | locus YBR009C, strain hhf1, stronger effect = lower value 0.987 | locus YBR021W, strain FUR4, stronger effect = lower value 1.01 | locus YBR023C, strain chs3, stronger effect = lower value 0.998 | locus YBR171W, strain sec66, stronger effect = lower value 0.985 | locus YBR229C, strain ROT2, stronger effect = lower value 1 | locus YBR231C, strain swc5, stronger effect = lower value 0.976 | locus YBR279W, strain paf1, stronger effect = lower value 1.01 | locus YCL011C, strain gbp2, stronger effect = lower value 1.01 | locus YCL016C, strain dcc1, stronger effect = lower value 1 | locus YCL029C, strain bik1, stronger effect = lower value 0.97 | locus YCL061C, strain MRC1 (second series), stronger effect = lower value 1 | locus YCL069W, strain vba3, stronger effect = lower value 1 | locus YCR088W, strain abp1, stronger effect = lower value 0.999 | locus YDL005C, strain med2, stronger effect = lower value 1 | locus YDL035C, strain GPR1, stronger effect = lower value 0.999 | locus YDL040C, strain nat1, stronger effect = lower value 0.992 | locus YDL074C, strain BRE1, stronger effect = lower value 1.04 | locus YDL101C, strain DUN1, stronger effect = lower value 1.01 | locus YDL134C, strain PPH21, stronger effect = lower value 1.01 | locus YDL185W, strain tfp1, stronger effect = lower value 0.964 | locus YDL192W, strain arf1, stronger effect = lower value 0.976 | locus YDR001C, strain nth1, stronger effect = lower value 0.996 | locus YDR069C, strain doa4, stronger effect = lower value 0.993 | locus YDR101C, strain arx1, stronger effect = lower value 0.997 | locus YDR137W, strain rgp1, stronger effect = lower value 1.02 | locus YDR150W, strain NUM1, stronger effect = lower value 0.996 and 0.999 | locus YDR159W, strain sac3, stronger effect = lower value 0.973 | locus YDR162C, strain NBP2, stronger effect = lower value 1.02 | locus YDR195W, strain ref2 0.947 | locus YDR297W, strain sur2, stronger effect = lower value 1.01 | locus YDR318W, strain mcm21, stronger effect = lower value 0.966 | locus YDR334W, strain swr1, stronger effect = lower value 1 | locus YDR335W, strain msn5, stronger effect = lower value 1 | locus YDR363W, strain ESC2, stronger effect = lower value 1.01 | locus YDR388W, stronger effect = lower value 0.986 | locus YDR392W, strain spt3, stronger effect = lower value 1.01 | locus YDR502C, strain sam2, stronger effect = lower value 1 | locus YEL003W, strain gim4, stronger effect = lower value 0.998 | locus YEL037C, strain rad23, stronger effect = lower value 0.999 | locus YEL061C, strain CIN8 (second series), stronger effect = lower value 0.998 | locus YEL061C, strain CIN8, stronger effect = lower value 0.999 | locus YER002W, strain NOP16, stronger effect = lower value 1 | locus YER015W, strain faa2, stronger effect = lower value 1.01 | locus YER016W, strain bim1, stronger effect = lower value 1 | locus YER110C, stronger effect = lower value 0.967 | locus YER111C, strain swi4, stronger effect = lower value 0.994 | locus YER155C, strain BEM2 (second series), stronger effect = lower value 0.978 | locus YER155C, strain BEM2, stronger effect = lower value 0.998 | locus YER167W, strain BCK2, stronger effect = lower value 0.973 | locus YFR010W, strain ubp6, stronger effect = lower value 1.01 | locus YGL078C, strain dbp3, stronger effect = lower value 0.994 | locus YGL086W, strain mad1, stronger effect = lower value 0.963 | locus YGL167C, strain pmr1, stronger effect = lower value 0.999 | locus YGL173C, strain kem1, stronger effect = lower value 1.01 | locus YGL227W, strain vid30, stronger effect = lower value 0.994 | locus YGL240W, strain doc1, stronger effect = lower value 0.988 | locus YGL248W, strain PDE1, stronger effect = lower value 1 | locus YGL253W, strain hxk2, stronger effect = lower value 1.02 | locus YGR078C, strain PAC10, stronger effect = lower value 1.03 and 0.994 | locus YGR135W, strain pre9, stronger effect = lower value 1.01 | locus YGR229C, strain SMI1, stronger effect = lower value 1.03 | locus YGR252W, strain gcn5, stronger effect = lower value 0.97 | locus YHR013C, strain ard1, stronger effect = lower value 0.998 | locus YHR027C, strain rpn1, stronger effect = lower value 1.01 | locus YHR030C, strain SLT2, stronger effect = lower value 0.992 and 1.01 | locus YHR079C, strain IRE1 (second series), stronger effect = lower value 1 | locus YHR079C, strain IRE1, stronger effect = lower value 1.03 | locus YHR094C, strain hxt1, stronger effect = lower value 0.973 | locus YHR129C, strain ARP1, stronger effect = lower value 1 | locus YHR142W, strain chs7, stronger effect = lower value 1.03 | locus YHR200W, strain rpn10, stronger effect = lower value 0.975 | locus YIL066C, strain RNR3, stronger effect = lower value 1.01 | locus YIL073C, strain SPO22, stronger effect = lower value 0.902 | locus YIL125W, strain kgd1, stronger effect = lower value 0.987 | locus YIR030C, strain dcg1, stronger effect = lower value 0.982 | locus YJL092W, strain hpr5, stronger effect = lower value 0.998 | locus YJL095W, strain BCK1 (second series), stronger effect = lower value 0.999 | locus YJL095W, strain BCK1, stronger effect = lower value 1.06 and 1.02 | locus YJL115W, strain asf1, stronger effect = lower value 1.01 | locus YJL129C, strain trk1, stronger effect = lower value 1 | locus YJL134W, strain LCB3, stronger effect = lower value 0.994 | locus YJL154C, strain vps35, stronger effect = lower value 0.995 | locus YJL164C, strain tpk1, stronger effect = lower value 1 | locus YJL166W, strain qcr8, stronger effect = lower value 0.965 | locus YJL168C, strain set2, stronger effect = lower value 0.988 | locus YJL187C, strain SWE1 (second series), stronger effect = lower value 1.02 | locus YJR043C, strain POL32, stronger effect = lower value 0.987 | locus YJR066W, strain TOR1, stronger effect = lower value 0.921 | locus YJR075W, strain HOC1, stronger effect = lower value 1.08

From PubChem BioAssay AID1159580 (chemical genetic matrix, 2015)
